# PubChem BioAssay AID1159580 (chemical genetic matrix, 2015)
# Hit rate of the full screen: of about 5,500 compounds, about 2,000 (36%) were called active. About 18% were inconclusive and are not listed. This is one part of the list. A number with no mark means an inactive call. Cut-off read from the data, not from the text of the source: active = normalized growth mostly below about 0.91 (no sharp cut-off); inconclusive = no clear call, values can overlap the other calls; inactive = mostly above about 0.92.
# Test: chemical genetic growth profiling, strain panel (AID 1159580);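 note: tested at 20 µM; growth read once vehicle control cultures reached saturation at 30 °C; 1 = growth at the plate median or of vehicle wells; lower values mean less growth of the strain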
# Conditions: growth OD
# [1] = S. cerevisiae deletion strains, locus YAL013W, strain DEP1, hits give low values
# [2] = S. cerevisiae deletion strains, locus YBR229C, strain ROT2, hits give low values
# [3] = S. cerevisiae deletion strains, locus YCL061C, strain MRC1, hits give low values
# [4] = S. cerevisiae deletion strains, locus YDL101C, strain DUN1, hits give low values
# [5] = S. cerevisiae deletion strains, locus YDL134C, strain PPH21, hits give low values
# [6] = S. cerevisiae deletion strains, locus YDR150W, strain NUM1, hits give low values
# [7] = S. cerevisiae deletion strains, locus YEL061C, strain CIN8, hits give low values
# [8] = S. cerevisiae deletion strains, locus YGR078C, strain PAC10, hits give low values
# [9] = S. cerevisiae deletion strains, locus YHR030C, strain SLT2, hits give low values
# [10] = S. cerevisiae deletion strains, locus YHR087W, strain rtc3, hits give low values
# [11] = S. cerevisiae deletion strains, locus YJL187C, strain SWE1, hits give low values
# [12] = S. cerevisiae deletion strains, locus YJR043C, strain POL32, hits give low values
# [13] = S. cerevisiae deletion strains, locus YJR075W, strain HOC1, hits give low values
# [14] = S. cerevisiae deletion strains, locus YLR039C, strain RIC1, hits give low values
# [15] = S. cerevisiae deletion strains, locus YLR058C, strain SHM2 (second series), hits give low values
# [16] = S. cerevisiae deletion strains, locus YLR085C, strain ARP6, hits give low values
# [17] = S. cerevisiae deletion strains, locus YLR262C, strain YPT6, hits give low values
# [18] = S. cerevisiae deletion strains, locus YML094W, strain GIM5, hits give low values
# [19] = S. cerevisiae deletion strains, locus YMR219W, strain ESC1, hits give low values
# [20] = S. cerevisiae deletion strains, locus YMR263W, strain SAP30, hits give low values
# [21] = S. cerevisiae deletion strains, locus YMR307W, strain GAS1, hits give low values
# [22] = S. cerevisiae deletion strains, locus YNL153C, strain GIM3, hits give low values
# [23] = S. cerevisiae deletion strains, locus YNL298W, strain CLA4 (second series), hits give low values
# [24] = S. cerevisiae deletion strains, locus YNL322C, strain KRE1, hits give low values
# [25] = S. cerevisiae deletion strains, locus YNR030W, strain Alg12, hits give low values
# [26] = S. cerevisiae deletion strains, locus YOL006C, strain TOP1, hits give low values
# [27] = S. cerevisiae deletion strains, locus YPL055C, strain LGE1, hits give low values
# [28] = S. cerevisiae deletion strains, locus YPL241C, strain CIN2, hits give low values
# [29] = S. cerevisiae deletion strains, locus YPR135W, strain CTF4, hits give low values
# [30] = S. cerevisiae strains, strain wild type, hits give low values
structure (smiles),measurement,setting,value
COC(=O)c1cccnc1Sc1ccc(C)cc1,normalized growth,[1],0.947
same,normalized growth,[2],0.97
same,normalized growth,[3],0.968
same,normalized growth,[4],0.991
same,normalized growth,[5],0.958
same,normalized growth,[6],0.904
same,normalized growth,[7],0.956
same,normalized growth,[8],0.954
same,normalized growth,[9],0.432 (active)
same,normalized growth,[10],0.974
same,normalized growth,[11],0.967
same,normalized growth,[12],0.95
same,normalized growth,[13],0.989
same,normalized growth,[14],0.913
same,normalized growth,[15],0.966
same,normalized growth,[16],0.666 (active)
same,normalized growth,[17],0.961
same,normalized growth,[18],0.97
same,normalized growth,[19],0.958
same,normalized growth,[20],0.962
same,normalized growth,[21],0.686
same,normalized growth,"S. cerevisiae deletion strains, locus YNL128W, strain TEP1, hits give low values",0.98
same,normalized growth,[22],0.991
same,normalized growth,[23],0.917
same,normalized growth,[24],0.965
same,normalized growth,[25],0.928
same,normalized growth,[26],0.684 (active)
same,normalized growth,[27],0.812
same,normalized growth,[28],0.769 (active)
same,normalized growth,[29],0.61 (active)
same,normalized growth,[30],0.965
Cc1ccc(Sc2ncccc2C(=O)NCC(=O)O)cc1,normalized growth,[1],1.03
same,normalized growth,[2],1.02
same,normalized growth,[4],1.04
same,normalized growth,[5],0.999
same,normalized growth,[6],1.03
same,normalized growth,[7],1.01
same,normalized growth,[8],1.04
same,normalized growth,[9],1.06
same,normalized growth,[10],0.994
same,normalized growth,[12],0.962
same,normalized growth,[13],1.02
same,normalized growth,[14],1
same,normalized growth,[15],1.02
same,normalized growth,[16],1.02
same,normalized growth,[17],1.01
same,normalized growth,[18],0.992
same,normalized growth,[19],1.01
same,normalized growth,[20],1.02
same,normalized growth,[22],1.03
same,normalized growth,[23],1.02
same,normalized growth,[24],1.01
same,normalized growth,[25],1.02
same,normalized growth,[26],1.04
same,normalized growth,[27],1.01
same,normalized growth,[28],0.996
same,normalized growth,[29],1.08
CC(C)(C)c1ccc(Oc2ncccc2NC(=O)c2ccccc2C(F)(F)F)cc1,normalized growth,[1],0.986
same,normalized growth,[2],1.01
same,normalized growth,[4],1.02
same,normalized growth,[5],0.996
same,normalized growth,[6],1.06
same,normalized growth,[7],1
same,normalized growth,[8],0.992
same,normalized growth,[9],0.934
same,normalized growth,[10],1
same,normalized growth,[11],0.998
same,normalized growth,[12],0.948
same,normalized growth,[13],0.988
same,normalized growth,"S. cerevisiae deletion strains, locus YKL190W, strain CNB1, hits give low values",1
same,normalized growth,[14],0.982
same,normalized growth,[15],0.986
same,normalized growth,[16],0.972
same,normalized growth,[17],0.967
same,normalized growth,[18],1.03
same,normalized growth,[19],0.999
same,normalized growth,[20],1.01
same,normalized growth,[21],0.876
same,normalized growth,[22],1
same,normalized growth,[23],0.987
same,normalized growth,[24],1
same,normalized growth,[25],0.993
same,normalized growth,[27],0.996
same,normalized growth,[28],0.987
same,normalized growth,[29],0.984
Cc1ccc(SC(=O)c2cccnc2Oc2ccccc2)cc1,normalized growth,[1],0.972
same,normalized growth,[2],0.988
same,normalized growth,[3],0.989
same,normalized growth,[4],1.03
same,normalized growth,[5],0.983
same,normalized growth,[6],1.02
same,normalized growth,[7],0.965
same,normalized growth,[8],0.992
same,normalized growth,[9],0.815
same,normalized growth,[10],0.953
same,normalized growth,[11],0.98
same,normalized growth,[12],0.992
same,normalized growth,[13],0.985
same,normalized growth,[14],0.723 (active)
same,normalized growth,[15],0.992
same,normalized growth,[16],0.818
same,normalized growth,[17],0.679 (active)
same,normalized growth,[18],0.949
same,normalized growth,[19],0.993
same,normalized growth,[20],0.984
same,normalized growth,[22],0.982
same,normalized growth,[23],0.925
same,normalized growth,[24],0.983
same,normalized growth,[25],0.91
same,normalized growth,[27],0.939
same,normalized growth,[28],0.94
same,normalized growth,[29],0.723
same,normalized growth,[30],0.952
